Structures can show the parent of a compound that is named as a salt.

The test system of the first experiment is LOC_OS03G12390-cb001. In words: thermal shift delta Tm vs DMSO control; higher = stronger stabilization (binding). Conditions: 12.5 µM; protein concentration 2 µM. An outline of the steps: (§1)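 Purified, E. coli-expressed rice kinase domain constructs were tested by differential scanning fluorimetry in 96-well plates: 19.5 μl of 2 μM kinase in 100 mM potassium phosphate pH 7.5, 150 mM NaCl, 10% glycerol, 5 × SYPRO Orange, plus compound in DMSO. Fluorescence was read from 25°C to 95°C at 0.05°C/s. Melting temperatures came from Boltzmann fits, and the shift is the triplicate mean relative to protein with DMSO alone.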
For the compound `Cc1cc(NC(=O)c2cccc(NC(=O)/C=C/CN(C)C)c2)ccc1Nc1nccc(-c2cccnc2)n1`, the “thermal shift delta Tm” value is 2.05 °C. Consider `Nc1nccc(Oc2ccc(NC(=O)c3c[nH]cc(-c4ccc(F)cc4)c3=O)cc2F)c1Cl`, for which the “thermal shift delta Tm” value came out at 0.55 °C. For `COc1ccc(/C=C/C(=O)C2(C(=O)/C=C/c3ccc(OC)c(OC)c3)CCCCC2)cc1OC`, the “thermal shift delta Tm” value is -0.65 °C. On to `CC(C)CC(=O)Nc1n[nH]c2c1CN(C(=O)C1CCN(C)CC1)C2(C)C`, for which the “thermal shift delta Tm” value was found to be 0.64 °C.

The next experiment relates to LOC_OS03G27990-cb004. The experiment is described as above. As to conditions: 12.5 µM; protein concentration 2 µM. The procedure, abridged:
as §1
As to `CCn1c(=O)c(-c2ccc(-c3cncs3)cc2Cl)cc2cnc(Nc3ccc(N4CCN(C)CC4)cc3)nc21`, the “thermal shift delta Tm” value amounted to 0.34 °C.

For `CNC(=O)c1cccc(-c2ccc3c(N4CCOC[C@@H]4C)nc(N4CCOC[C@@H]4C)nc3n2)c1` [Vistusertib (AZD2014)], the “thermal shift delta Tm” value was determined as 0.11 °C.

Regarding `CC(C)S(=O)(=O)c1ccc2nccc(Nc3ccc4scnc4c3)c2c1`, the “thermal shift delta Tm” value came to 0.22 °C.

For the compound `Cn1cc(-c2ccc3ncc(Cc4ccc5ncccc5c4)n3n2)cn1`, the “thermal shift delta Tm” value stood at 0.07 °C. Turning to `N#Cc1ccc2ncnc(NCCc3ccccc3)c2c1` [Senexin A], the “thermal shift delta Tm” value was determined as 0.37 °C. With `O=C1NC(=O)/C(=C/c2ccc3nccc(-c4ccncc4)c3c2)S1`, the “thermal shift delta Tm” value is 0.28 °C. For the compound `Cn1cnc2c(F)c(Nc3ccc(Br)cc3F)c(C(=O)NOCCO)cc21`, the “thermal shift delta Tm” value worked out at 0.4 °C.

For `Cc1cc(Nc2ncc(Cl)c(Nc3ccccc3S(=O)(=O)C(C)C)n2)c(OC(C)C)cc1C1CCNCC1` [Ceritinib (LDK378)], the “thermal shift delta Tm” value is 0.52 °C. `Cc1nc2ccc(-n3ncc(C(=O)c4cc5ccccc5[nH]4)c3N)cc2[nH]1`: the “thermal shift delta Tm” value stood at 0.29 °C.

Take `C=C[C@@](C)(/C=C/c1ccc(O)cc1)CCC=C(C)C` [Bakuchiol]: the “thermal shift delta Tm” value is 0.37 °C. Turning to `C=CC(=O)Nc1cccc(Nc2nc(Nc3ccc(N4CCN(C(C)=O)CC4)cc3OC)ncc2C(F)(F)F)c1` [Rociletinib (CO-1686, AVL-301)], the “thermal shift delta Tm” value is 0.66 °C. `CCCS(=O)(=O)Nc1ccc(F)c(C(=O)c2c[nH]c3ncc(-c4ccc(Cl)cc4)cc23)c1F` [Vemurafenib (PLX4032, RG7204)]: the “thermal shift delta Tm” value amounted to 0.69 °C. For the compound `COc1cc(OC)c(C=C2C(=O)Nc3ccccc32)c(OC)c1`, the “thermal shift delta Tm” value is 0.05 °C. Turning to `CCN(CC)CCCC(C)Nc1nc(C)cc(Nc2ccc3nc(C)cc(N)c3c2)n1` (configuration not stated), the “thermal shift delta Tm” value was determined as 0.33 °C. Consider `CN1CC(O)C2=C/C(=N/NC(N)=O)C(=O)C=C21` (configuration not stated) [Carbazochrome], for which the “thermal shift delta Tm” value was 0.64 °C. The same measure, in the same setting: with `Cc1cc(Nc2cc(N3CCN(C)CC3)nc(/C=C/c3ccccc3)n2)n[nH]1` the figure was 2.48 °C; with `Cc1ccc(NC(=O)Nc2cc(C(F)(F)F)ccc2F)cc1Nc1ccc2c(c1)NC(=O)/C2=C\c1ccc[nH]1`, 0.77 °C; with `CO[C@H]1C[C@@H]2CC[C@@H](C)[C@@](O)(O2)C(=O)C(=O)N2CCCC[C@H]2C(=O)O[C@H]([C@H](C)C[C@@H]2CC[C@@H](O)[C@H](OC)C2)CC(=O)[C@H](C)/C=C(\C)[C@@H](O)[C@@H](OC)C(=O)[C@H](C)C[C@H](C)/C=C/C=C/C=C/1C` [Rapamycin (Sirolimus)], 0.16 °C. For the compound `C[S+]([O-])c1ccc(-c2nc(-c3ccc(F)cc3)c(-c3ccncc3)[nH]2)cc1` (configuration not stated), the “thermal shift delta Tm” value came out at 0.58 °C.

With `CO[C@H]1CC[C@H](N2C(=O)CNc3ncc(-c4ccc(C(C)(C)O)nc4)nc32)CC1`, the “thermal shift delta Tm” value is -0.29 °C. With `O=C(Nc1ccccc1C(=O)NC1CCCCNC1=O)c1cc2ccccc2s1` (configuration not stated), the “thermal shift delta Tm” value was determined as 0.15 °C. On to `CCN1CCN(Cc2ccc(-c3cc4c(N[C@H](C)c5ccccc5)ncnc4[nH]3)cc2)CC1`, for which the “thermal shift delta Tm” value came to 2.76 °C.

Turning to `Cc1cnc(NC(=O)Nc2cc(Br)c(C)cc2OC[C@@H]2CNCCO2)cn1`, the “thermal shift delta Tm” value is 0.74 °C. `Cc1ccc(NC(=O)c2ccc(CN3CCN(C)CC3)cc2)cc1Nc1nccc(-c2cccnc2)n1` [Imatinib Mesylate (STI571)]: the “thermal shift delta Tm” value is -0.03 °C.

As for `NC(=O)c1ccc(N(C(N)=O)c2c(F)cccc2F)nc1-c1ccc(F)cc1F`, the “thermal shift delta Tm” value worked out at 0.18 °C. Regarding `Cc1nc(-c2cn3c(n2)-c2ccc(-c4cnn(C(C)(C)C(N)=O)c4)cc2OCC3)n(C(C)C)n1` [Taselisib (GDC 0032)], the “thermal shift delta Tm” value was 0.3 °C. On the same count and under the same terms, with `COc1cc(N2CCC(N(C)C)CC2)ccc1Nc1ncc(Cl)c(Nc2ccccc2P(C)(C)=O)n1` the figure was 2.49 °C; with `COc1cc2c(Nc3ccc(NC(=O)c4ccccc4)cc3)ncnc2cc1OCCCN1CCOCC1`, 0.34 °C; with `CNC(=O)c1cc(Oc2ccc(NC(=O)Nc3cc(C(C)(C)C)nn3-c3ccc4ncccc4c3)c(F)c2)ccn1` [Rebastinib (DCC-2036)], 0.52 °C. Consider `CC(C)(CO)n1cc(C(=O)c2cncc(NC(=O)Cc3ccc(Cl)cn3)c2)c2cnc(N)nc21`, for which the “thermal shift delta Tm” value was found to be 0.39 °C. Consider `CS(=O)(=O)N1CCN(Cc2cc3nc(-c4cccc5[nH]ncc45)nc(N4CCOCC4)c3s2)CC1` [Pictilisib (GDC-0941)], for which the “thermal shift delta Tm” value amounted to 0.17 °C.

`C[C@@H]1COC(Nc2ccc3ncnc(Nc4ccc(OCc5nccs5)c(Cl)c4)c3c2)=N1` [Varlitinib]: the “thermal shift delta Tm” value was found to be 0.32 °C. On the same count and under the same terms, to `COc1cc(Nc2ncc(F)c(Nc3ccc4c(n3)NC(=O)C(C)(C)O4)n2)cc(OC)c1OC` belongs 2.62 °C; to `CC(C)n1nc(-c2ccc3oc(N)nc3c2)c2c(N)ncnc21`, 1.24 °C; to `Cc1cc(NC(=O)c2cccc(NC(=O)/C=C/CN(C)C)c2)ccc1Nc1nccc(-c2cccnc2)n1`, 0.81 °C. With `Nc1nccc(Oc2ccc(NC(=O)c3c[nH]cc(-c4ccc(F)cc4)c3=O)cc2F)c1Cl`, the “thermal shift delta Tm” value was determined as 0.24 °C.

Take `COc1ccc(/C=C/C(=O)C2(C(=O)/C=C/c3ccc(OC)c(OC)c3)CCCCC2)cc1OC`: the “thermal shift delta Tm” value worked out at 0.61 °C. As for `CC(C)CC(=O)Nc1n[nH]c2c1CN(C(=O)C1CCN(C)CC1)C2(C)C`, the “thermal shift delta Tm” value was 0.15 °C.

(Values after the supplement of paper PMC9694430.)
